Out of some 5,400 compounds screened, about 190 (3.5%) showed an effect of 50% or more. The entries come from a sample that favours strong results as a whole.
What follows are molecules tested on Vero-E6 (assay: primary screen, phospholipidosis by LipidTOX staining; higher = more effect of the substance). Settings: 10 µM.
Procedure: To measure drug-induced PLD in Vero-E6 cells, we used the HCS LipidTOX Red Phospholipidosis Detection Reagent (Invitrogen, #H34351), which is non-toxic to cell growth and remains well retained after aldehyde fixation. In this setup, compounds (at 10 μM concentration) and controls (amiodarone: 10 μM concentration; DMSO: 0.1 v/v %) were added to clear-bottom, 384-well plates (PhenoPlate 384-well, black, optically clear flat bottom, tissue-culture treated, Revvity #6057302) using the Echo Liquid Handler (Labcyte).

Row | Structure (SMILES) | result_ITMP [%]
1 | CC(=O)O.CC(=O)O.N.NC1CCCCC1.[Cl][Pt][Cl] | -1.8
2 | O=C(NC1CCN(CCc2c[nH]c3ccccc23)CC1)c1ccccc1 | 6.62
3 | CNC(=O)CN1CCC(Oc2cc3c(Nc4cccc(Cl)c4F)ncnc3cc2OC)CC1 | 27.2
4 | CO/N=C(/C(=O)N[C@@H]1C(=O)N2C(C(=O)[O-])=C(CSc3nc(=O)c([O-])nn3C)CS[C@H]12)c1csc(N)n1 | -8.18
5 | Cc1cc(-c2ccccc2)nnc1NCCN1CCOCC1 | -1.84
6 | C=C[C@@]1(C)CC(=O)[C@]2(O)[C@@]3(C)[C@@H](O)CCC(C)(C)[C@@H]3[C@H](O)[C@H](OC(C)=O)[C@@]2(C)O1 | -2.23
7 | CCCCN1[C@@H]2CC[C@H]1C[C@@H](OC(c1ccc(F)cc1)c1ccc(F)cc1)C2 | 51.4
8 | CN(C)C/C=C/C(=O)Nc1cc2c(Nc3ccc(F)c(Cl)c3)ncnc2cc1O[C@H]1CCOC1 | 108
9 | CN1CCN(C(c2ccccc2)c2ccccc2)CC1 | 16.1
10 | O=C([O-])CCCc1ccccc1 | 0.94
11 | CC[C@H](CC[C@@H](C)[C@H]1CC[C@H]2[C@@H]3CC=C4C[C@@H](O)CC[C@]4(C)[C@H]3CC[C@]12C)C(C)C | 1.55
12 | Cc1cnc(Nc2ccc(OCCN3CCCC3)cc2)nc1Nc1cccc(S(=O)(=O)NC(C)(C)C)c1 | 122
13 | C[C@@H](Oc1cc(-n2cnc3ccc(CN4CCN(C)CC4)cc32)sc1C(N)=O)c1ccccc1C(F)(F)F | 75.1
14 | C=C1/C(=C\C=C2/CCC[C@]3(C)[C@@H]([C@H](C)/C=C/[C@@H](O)C4CC4)CC[C@@H]23)C[C@@H](O)C[C@@H]1O | -1.18
15 | CCN(CCCc1ccccc1)CCCc1ccccc1 | 58.9
16 | O=C(NN1C(=O)[C@@H]2[C@@H]3C=C[C@@H]([C@H]4C[C@@H]34)[C@@H]2C1=O)c1ccc(C(F)(F)F)cc1 | -0.89
17 | O=C(O)c1ccc2[nH]cc(CCCCN3CC=C(c4ccccc4)CC3)c2c1 | -12.5
18 | Nc1nc(=O)c2c([nH]1)NC[C@H](CNc1ccc(C(=O)N[C@@H](CCC(=O)[O-])C(=O)[O-])cc1)N2C=O | -7.53
19 | Cn1ncc(Cl)c1-c1cc(C(=O)N[C@H](CN)Cc2ccc(F)c(F)c2)oc1Cl | 82.6
20 | CCN(CC)CCCN(c1ccccc1)C1Cc2ccccc2C1 | 51.9
21 | COc1ccc(CCN(C)CCCN2CCc3cc(OC)c(OC)cc3CC2=O)cc1OC | -1.11
22 | C=C1/C(=C\C=C2/CCC[C@]3(C)[C@@H]([C@H](C)CCCC(O)(C(F)(F)F)C(F)(F)F)CC[C@@H]23)C[C@@H](O)C[C@@H]1O | 0.82
23 | O=C(O)[C@H]1CC[C@H](c2cc3cccnc3c(-c3cccc(F)c3)n2)CC1 | -0.01
24 | C[C@H](CCC(=O)[O-])[C@H]1CCC2C3C(=O)CC4CC(=O)CC[C@]4(C)C3CC(=O)[C@@]21C (some centres unmarked) | 4.65
25 | CO[C@@]1(NC(=O)C(C(=O)[O-])c2ccc(O)cc2)C(=O)N2C(C(=O)[O-])=C(CSc3nnnn3C)CO[C@@H]21 (some centres unmarked) | -4.09
26 | COc1ccc(CNCc2cccc3ccccc23)cc1 | 11.4
27 | CC(O)(P(=O)([O-])O)P(=O)([O-])O | -0.98

Row | Structure (SMILES) | result_ITMP [%]
28 | CN(CCCN1c2ccccc2CCc2ccccc21)CC(=O)c1ccc(Cl)cc1 | 13.8
29 | CC1(C)S[C@@H]2[C@H](NC(=O)C(C(=O)[O-])c3ccsc3)C(=O)N2[C@H]1C(=O)[O-] (some centres unmarked) | -2.7
30 | Cc1cc(Nc2ncnc3ccc(-c4ccc(CNCCS(C)(=O)=O)o4)cc23)ccc1Oc1ccn2ncnc2c1 | 48.5
31 | C[C@]12C=CC(=O)C=C1CCC1C2[C@@H](O)C[C@@]2(C)C1CC[C@]2(O)C(=O)COC(=O)CCC(=O)O (some centres unmarked) | -5.57
32 | Cc1cc(-c2ccc(/N=N/c3ccc4c(S(=O)(=O)[O-])cc(S(=O)(=O)[O-])c(N)c4c3O)c(C)c2)ccc1/N=N/c1ccc2c(S(=O)(=O)[O-])cc(S(=O)(=O)[O-])c(N)c2c1O | 10.1
33 | CCN(CC)CCNC(=O)COc1ccc(OC)cc1 | -4.1
34 | CCCCCCCCCCCCCCCC=O | -3.07
35 | O=c1c(-c2ccc(O)cc2)coc2c(O[C@@H]3O[C@H](CO)[C@@H](O)[C@H](O)[C@H]3O)c(O)ccc12 | -5.15
36 | O=C([O-])c1cc2cc(Cc3cccnc3)ccc2o1 | -0.95
37 | Oc1ccc2c3c1OC1C(O)CCC4(O)C(C2)N(CC2CCC2)CCC314 (centres unmarked) | 1.96
38 | OCCN1CCN(CC/C=C2/c3ccccc3Sc3ccc(C(F)(F)F)cc32)CC1 | 83.6
39 | CCCCN(CCCC)CCC(O)c1cc2c(Cl)cc(Cl)cc2c2cc(C(F)(F)F)ccc12 (centres unmarked) | 68.8
40 | COc1ccc(NS(=O)(=O)c2ccc(I)cc2)cc1N1CCN(C)CC1 | 16.4
41 | C[C@@H]1CCO[C@H]2Cn3cc(C(=O)NCc4ccc(F)cc4F)c(=O)c(O)c3C(=O)N12 | -4.23
42 | C[C@@]1(CO)[C@H](O)CC[C@@]2(C)[C@H]1CC[C@H]1C[C@@H]3C[C@@]12CC[C@]3(O)CO | 0.12
43 | CCOC(=O)c1ccc(OCCC2CCN(c3ccc(C)nn3)CC2)cc1 | -2.25
44 | Cc1ccc2c(c1)c1c3n2CCNC3CCC1 (centres unmarked) | 51.5
45 | COC(=O)C1=C(C)NC(C)=C(C(=O)O[C@H]2CCN(Cc3ccccc3)C2)[C@H]1c1cccc([N+](=O)[O-])c1 | 21.2
46 | Oc1ncc(F)cn1 | -8.73
47 | O=C(Nc1ncc(SCCN2CCCC2)s1)[C@]1(c2ccc(S(=O)(=O)C3CC3)cc2)C[C@H]1C1CCCCC1 | 55.8
48 | CN(C)CCCN1c2ccccc2Sc2ccc(Cl)cc21 | 104
49 | COc1cc2c(Nc3ccc(NC(=O)c4ccccc4)cc3)ncnc2cc1OCCCN1CCOCC1 | -3.61
50 | NCCCC(O)(P(=O)([O-])O)P(=O)(O)O | 0.52
51 | C[C@]12CC[C@H](O)C[C@H]1CC[C@@H]1[C@@H]2CC[C@]2(C)[C@@](O)(c3ccoc3)CC[C@]12O | -7.29
52 | CCOC(=O)c1ccc(-n2cc(Cc3cnc(OCC)nc3)c(=O)nc2SCc2ccc(F)cc2)cc1 | -1.15
53 | C[C@H](CSC(=O)c1ccccc1)C(=O)N1C[C@@H](Sc2ccccc2)C[C@H]1C(=O)[O-] | -1.35

— PMC13083723 (Patterns, 2026)
